p47phox inh = p47phox/p22phox peptide binding inhibitors, primary screen, biochemical, uHTS, NADPH oxidase regulatory subunit | Neutrophil cytosol factor 1 (Homo sapiens), P14598 | inhibition, % at 24.7 µM | fluorescence polarization, 2 h | hit rate 0.53% among 220,000;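 also: 0% = p47phox with labelled peptide and 100% = labelled peptide alone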
eIF4E 4G PPI = eIF4E–eIF4G protein interaction inhibitors, primary screen, biochemical, uHTS, TR-FRET, eIF4GI fragment | Eukaryotic translation initiation factor 4E (Mus musculus) + Eukaryotic translation … | TR-FRET eIF4E-eIF4GI(517-606) binding, 2 h | inhibition, % at 21.7 µM | hit rate 0.37% among 220,000;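 also: 0% = full FRET control wells and 100% = background wells lacking eIF4GI fragment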
14-3-3 Bad inh = inhibitors of 14-3-3 zeta/Bad binding, primary screen, biochemical, TR-FRET, bovine 14-3-3 zeta | 14-3-3 protein zeta/delta (Bos taurus), P63103 | TR-FRET 14-3-3zeta/Dy647-pBad peptide displacement, 1 h | inhibition, % at 21.7 µM | hit rate 0.71% among 220,000 | AID 781, 2007;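 active = inhibition above about 70%, limit read from the data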;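 also: 0% = full 14-3-3 plus peptide FRET controls and 100% = background without 14-3-3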
Target sequence (P63103 whole entry, looked up): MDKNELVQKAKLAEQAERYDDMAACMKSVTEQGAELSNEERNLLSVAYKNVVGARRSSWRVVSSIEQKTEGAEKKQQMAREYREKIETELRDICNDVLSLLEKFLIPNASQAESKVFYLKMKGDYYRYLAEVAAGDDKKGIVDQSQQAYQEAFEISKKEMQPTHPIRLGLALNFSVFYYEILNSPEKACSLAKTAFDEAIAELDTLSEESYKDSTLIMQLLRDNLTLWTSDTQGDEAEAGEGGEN
UBC9 SUMO inh = inhibitors of in vitro SUMOylation cascade, primary screen, biochemical, HTRF, uHTS. HTRF SUMOylation assay, SAE1/SAE2 + UBC9. SUMO-conjugating enzyme UBC9 (Homo sapiens), P63279. inhibition, % at 35 µM. hit rate 0.36% among 290,000. AID 2006, 2009; in the data active = inhibition above about 50%, passing the limit was not always enough
Target sequence (P63279 whole entry, looked up): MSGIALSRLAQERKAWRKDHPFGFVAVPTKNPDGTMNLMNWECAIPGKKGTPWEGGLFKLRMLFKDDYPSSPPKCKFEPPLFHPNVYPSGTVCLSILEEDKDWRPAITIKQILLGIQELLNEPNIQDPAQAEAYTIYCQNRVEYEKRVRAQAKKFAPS
* = called active by the depositor; nt = no result given; [ ] = dose if it differs, or a comment. An excerpt weighted towards active compounds, which were near 1.3% of everything screened.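 The calls were made as follows, unless noted: active = inhibition above about 30% (limit read from the data); inactive = the rest.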

SMILES	p47phox inh	eIF4E 4G PPI	14-3-3 Bad inh	UBC9 SUMO inh
CCN(CC)CCCNC(=O)CC1Sc2ccccc2NC1=O (configuration not stated)	-4	32*	-8	14
O=C(Nc1ccc(N2CCOCC2)c2nonc12)C1CCCC1	-8	3	-4	78
Cc1nc(N2CCN(C)CC2)c2sc(=S)n(C)c2n1	106*	6	-1	6
CCOc1ccc(NC(=S)Nc2cccc3cnccc23)cc1	-3	3	0	89*
CCc1ccc(C(=O)NNC(=O)OC)cc1	5	72*	-14	17
CCOP(=O)(NC12CC3CC(CC(C3)C1)C2)NC12CC3CC(CC(C3)C1)C2	nt	nt	nt	4
CC1=NN(c2ccccc2)C(=O)/C1=C\c1ccc(Oc2ccc([N+](=O)[O-])cc2[N+](=O)[O-])cc1	-1	-3	-3	95*
Clc1nc2c(-c3ccccc3)nnn2c2ccccc12	-16	6	1	36
COc1ccc(OCC(=O)N/N=C/c2ccc(N(C)C)cc2)cc1	-9	1	-12	18
O=C(COc1cccc2ccccc12)N/N=C/c1ccco1	nt	nt	nt	-1
CC(=O)C1=C(C)NC(SCC(N)=O)=C(C#N)C1CC(C)C (configuration not stated)	-13	-4	-13	-14
CCc1nc(CN(C)C(=O)C2CCC(=O)N(Cc3cccc(F)c3)C2)no1 (configuration not stated)	nt	nt	nt	17
CC1CCN(CCCCOc2ccccc2[N+](=O)[O-])CC1	1	7	85*	22
O=C(CCCOc1ccc(Cl)cc1Cl)N/N=C/c1ccccc1	51*	3	6	9
Cn1c(/C=C/c2ccc(Cl)cc2Cl)c([N+](=O)[O-])c(=O)n(C)c1=O	nt	nt	nt	9
CCc1ccccc1NC(=O)CCS(=O)(=O)c1ccc(Br)cc1	nt	nt	nt	4
O=C(c1cccn2c(=O)c3cc(Cl)ccc3nc12)N1CCN(Cc2ccc3c(c2)OCO3)CC1	2	46*[fluorescence artefact?]	5	24
O=C(c1ccc2c(c1)OCCCO2)c1cccs1	2	6	0	0
O=C(O)CSc1cc(NS(=O)(=O)c2ccc(Cl)cc2)c2ccccc2c1O	nt	nt	nt	77*
O=C(Cc1cccc(C(F)(F)F)c1)NCc1ccc(Cl)cc1Cl	1	3	2	0
COc1ccc(OC)c(C2C(C(=O)c3ccccc3)=C(C)Nc3nc4ccccc4n32)c1 (configuration not stated)	-10	3	-13	7
Nc1ccc(N2CCOCC2)c2nonc12	-9	5	-16	99*
O=S(=O)(c1ccc2nc(-c3ccco3)c(-c3ccco3)nc2c1)N1CCOCC1	-3	23	-4	84*
COc1cc(OC)cc(C(=O)NC(=S)Nc2cccnc2)c1	-5	2	-7	13
CCc1cc2ccc(C)cc2nc1SCC(=O)Nc1cc(C)on1	3	1	2	6
SMILES	p47phox inh	eIF4E 4G PPI	14-3-3 Bad inh	UBC9 SUMO inh
C=CCn1c(SCC(=O)c2[nH]c(C)c(C(=O)OC)c2C)nc2scc(-c3ccc(OC)c(OC)c3)c2c1=O	36*	15	96*	14
Cc1ccccc1-c1cc(C(=O)Nc2sc(C)c(C)c2C(N)=O)c2ccccc2n1	-35	2	-11	15
COc1cc(NC(=O)CCN2CCN(Cc3ccccc3)CC2)cc(OC)c1	-2	-3	11	-1
Cc1cccn2c(=O)c3cc(C(=O)O)n(C)c3nc12	-15	6	8	-4
Cc1ccc(-c2nnc(-c3ccc4c(c3)OCO4)o2)cc1	131*	7	7	14
Cc1nc2c(C)cccc2cc1C(=O)N/N=C/c1ccc(C(=O)O)cc1	-8	-3	87*	22
O=C(N/N=C/c1ccc(OC(=O)c2cccs2)cc1)c1cccc(F)c1	-28	-44	72*	11
O=C(/C=C/c1ccco1)N(c1ccccn1)c1ccccn1	-8	34*	2	47
COc1cccc2cc(C(C)=O)c(=O)oc12	-8	3	36	18
Cc1ccc(C(=S)N2CCN(Cc3ccccc3)CC2)s1	-2	-4	-8	14
CC(=O)c1sc2nc(CSc3nnnn3-c3ccccc3)[nH]c(=O)c2c1C	-33	31*	26	nt
COc1nc(N/N=C/c2ccc(-c3cccc([N+](=O)[O-])c3)o2)nc(N2CCOCC2)n1	76*	8	74*[fluorescence artefact?]	-3
CCOc1ccc(NC(=O)Cn2nnc3c(cnn3-c3ccc(F)cc3)c2=O)cc1	-7	-2	8	15
O=C(Nc1ccc2ccccc2c1)c1ccc(Cl)cc1Cl	-8	1	4	17
CN(C)C(=O)COc1ccc(S(=O)(=O)c2ccc(OCC(=O)N(C)C)cc2)cc1	nt	nt	nt	-1
CN(C1CCCCC1)S(=O)(=O)c1ccc2c(c1)c(=O)c(C(=O)NCCN1CCCC1)cn2C	51*	5	11	12
Cc1cc(NS(=O)(=O)c2ccc(NC(=O)c3cc4cc(Br)ccc4oc3=O)cc2)no1	-21	12	53	6
CCN(CC)c1ccc(/C=N/NC(=O)c2ccc3nc[nH]c3c2)cc1	-2	87*	3	0
Cc1nc(=O)c(-c2ccccc2)c(C)n1CCCO	-9	-3	90*	23
CCOc1ccccc1NC(=O)C1CCN(S(=O)(=O)c2cccc3cccnc23)CC1	-8	57*[fluorescence artefact?]	1	17
CC1=CC(=O)C=C(C)C1=NOc1ccc([N+](=O)[O-])cc1	9	26	74*	9
CS(=O)(=O)N(Cc1ccccc1Cl)c1ccc(C(=O)N2CCCC2)cc1	nt	nt	nt	1
CCn1c2ccccc2c2cc(NC(C)=O)ccc21	-7	-12	26	-5
COc1cc(NC(=S)Nc2cccnc2)cc(OC)c1	-2	7	-16	72*
COc1cc(-c2ncc3ccccn23)cc(OC)c1OC	5	6	73*	12
CCCCCCCCCCCCCCCC[n+]1cccc2ccccc21	101*	92*[fluorescence artefact?]	97*[fluorescence artefact?]	18
CCc1ccc(C(=O)C[n+]2cccc3cc(OC)ccc32)cc1	nt	nt	nt	0
